Consider eight compounds from PubChem BioAssay (Tox21).

The structures appear in SMILES notation. Values joined by “and” are separate entries in the source; they are usually repeats but may differ in a detail not shown here. Equal values may be shown once. Values without a mark were called inactive. Records with an inconclusive call do not appear. Active and inactive are the calls of the source. Unless noted, the call rests on the fitted dose curve.

Experiment [1] can be described thus: Nuclear factor erythroid 2-related factor 2/antioxidant responsive element (Nrf2/ARE) small molecule agonists: luciferase reporter gene qHTS assay in human keratinocytes (AID 1919969). Further: nearly all actives have a fitted effect of over 35% in size. Further: potency means the concentration at half of the fitted maximal effect.
Experiment [2] addresses Gonadotropin-releasing hormone receptor (Homo sapiens) (UniProt P30968). As to the kind of experiment: Human gonadotropin-releasing hormone receptor (GnRHR) small molecule agonists, calcium flux assay in GnRHR-HEK293 cells (AID 1920063). Further: nearly all actives have a fitted effect of over 35% in size. Further: potency means the concentration at half of the fitted maximal effect. In a few lines:
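Compounds dissolved in DMSO are pin-transferred onto dye-loaded GnRHR-HEK293 cells, which were seeded 18 h before at 37 C/5% CO2. Calcium signal is read as fluorescence intensity at 1 s intervals for 3 min.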

The target of experiment [3] is KiSS-1 receptor (Homo sapiens) (UniProt Q969F8). The experiment can be described thus: Human kisspeptin (KISS1R) small molecule agonists, calcium flux assay in KISS1R-HEK293 cells (AID 1920064; active means well fitted activation curve with a large enough effect in the repeat runs; further: potency means the concentration at half of the fitted maximal effect). In a few lines: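 Cell line: HEK293, stable human KISS1R. Dye loading 1 h at 37 C after 18 h culture. Read: kinetic fluorescence, 480/540 nm, 3 min at 1 s intervals.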
KiSS-1 receptor (Homo sapiens), sequence (Q969F8 whole entry, looked up): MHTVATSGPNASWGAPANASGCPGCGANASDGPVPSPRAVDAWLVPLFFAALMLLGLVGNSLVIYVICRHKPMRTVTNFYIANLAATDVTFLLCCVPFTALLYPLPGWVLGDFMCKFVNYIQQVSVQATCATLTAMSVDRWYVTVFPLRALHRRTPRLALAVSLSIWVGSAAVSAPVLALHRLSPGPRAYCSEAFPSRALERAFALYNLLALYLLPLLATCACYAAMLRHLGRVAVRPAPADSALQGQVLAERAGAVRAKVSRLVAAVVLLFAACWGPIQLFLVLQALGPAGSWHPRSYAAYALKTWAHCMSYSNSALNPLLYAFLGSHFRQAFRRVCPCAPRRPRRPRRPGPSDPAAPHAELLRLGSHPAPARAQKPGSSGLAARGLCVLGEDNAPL
Experiment [4] is described as follows: G protein-coupled receptor (GPCR) small molecule agonists, calcium flux assay: HEK293 wild type cell line counter screen (AID 1920065). Further: potency means the concentration at half of the fitted maximal effect. In a few lines: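 Tox21 10K compounds, 15 concentrations each in triplicate, pin-transferred in DMSO onto dye-loaded cells; kinetic read at 480/540 nm for 3 min, 1 s intervals.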
In general terms: Calcium flux is commonly read through the fluorescence of an indicator in the cells.

A short description of experiment [5]: p53 small molecule agonists, cell-based qHTS assay with human liver microsomes (AID 1963577).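 Further: p53 response element beta-lactamase reporter cells with liver microsomes plus NADPH.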 In a few lines: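 Metabolically competent format: test substances, human liver microsomes and NADPH (both 0.5 mg/mL final) incubated with p53RE-bla cells 16 h at 37 C. Beta-lactamase reporter signal then quantified by fluorescence.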
Experiment [6] in a line: p53 small molecule agonists, cell-based qHTS assay with human liver microsomes: qHTS cell viability counter screen (AID 1963579). Further: nearly all actives have a fitted effect of over 45% in size. In a few lines: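 Tox21 library compounds, delivered from DMSO stocks, were tested on p53RE-bla cells together with 0.5 mg/mL human liver microsomes and 0.5 mg/mL NADPH (final) over 16 h at 37 C; CellTiter-Glo luminescence served as the cytotoxicity measure.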

The nature of experiment [7]: p53 small molecule agonists, cell-based qHTS assay with rat liver microsomes: qHTS cell viability counter screen (AID 1963580). Further: nearly all actives have a fitted effect of over 45% in size. In a few lines: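 Cytotoxicity counter screen: intracellular ATP read by CellTiter-Glo luminescence in the p53 reporter wells. HCT-116 p53RE-bla cells were treated for 16 h at 37 C alongside rat liver microsomes and NADPH, each 0.5 mg/mL final.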

A short description of experiment [8]: p53 small molecule agonists, cell-based qHTS assay: qHTS cell viability counter screen (AID 1963581). Further: nearly all actives have a fitted effect of over 45% in size. In a few lines:
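ATP content measured by luminescence in HCT-116 p53RE-bla cells treated 16 h at 37 C, same wells as the reporter screen.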

Experiment [9] is described as follows: p53 small molecule agonists, cell-based qHTS assay (AID 1963582; active means well fitted activation curve with a large enough effect in the signal ratio in the repeat runs, not every such curve was filed as active; the % refers to the signal ratio; further: potency means the concentration at half of the fitted maximal effect). In a few lines: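 16 h compound exposure (37 C) of p53 response element–bla cells, preceded by 5 h recovery at 37 C/5% CO2; read-out via LiveBLAzer B/G FRET substrate, 2 h RT, fluorescence intensity.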
A general note: In qHTS, concentration-response curves come from the screen itself.

Experiment [10] concerns the target 5-hydroxytryptamine receptor 2A (Homo sapiens) (UniProt P28223). The experiment can be described thus: 5-hydroxytryptamine receptor 2A (HTR2A) small molecule antagonists, cell-based qHTS assay (AID 1963586). Further: nearly all actives have a fitted effect of over 45% in size. Further: potency means the concentration at half of the fitted maximal effect. In a few lines:
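CHO cells stably expressing human HTR2A were plated for 18 h at 37 C, then loaded with calcium dye for 1 h. Compounds were preincubated 5 min at room temperature before DOI (4 nM solution) was added. Kinetic fluorescence was read for 3 min.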

For experiment [11] the target is unchanged. The experiment can be described thus: 5-hydroxytryptamine receptor 2A (HTR2A) small molecule agonists, cell-based qHTS assay (AID 1963587). Further: nearly all actives have a fitted effect of over 30% in size. Further: potency means the concentration at half of the fitted maximal effect. In a few lines:
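Kinetic calcium-flux fluorescence (2 min, 1 sec intervals) after compound addition in agonist mode. HTR2A-CHO cells were cultured 18 h, then dye-loaded 1 h at 37 C.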

Experiment [12] addresses Muscarinic acetylcholine receptor M1 (Homo sapiens) (UniProt P11229). The experiment can be described thus: Cholinergic receptor muscarinic 1 (CHRM1) small molecule antagonists, cell-based qHTS assay (AID 1963588). Further: nearly all actives have a fitted effect of over 40% in size. In a few lines:
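Compounds were tested at 15 concentrations in three independent runs. Dye-loaded CHRM1-CHO cells were exposed 5 min at room temperature before stimulation by acetylcholine added at 50nM. Intracellular calcium was read kinetically on FDSS for 3 min.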

The target is the same in experiment [13]. As to the kind of experiment: Cholinergic receptor muscarinic 1 (CHRM1) small molecule agonists, cell-based qHTS assay (AID 1963589). Further: nearly all actives have a fitted effect of over 35% in size. Further: potency means the concentration at half of the fitted maximal effect. In a few lines:
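Homogeneous fluorescence calcium flux, agonist mode. Human M1-expressing CHO cells; compound dosed at 15 concentrations, three independent runs; signal sampled every 1 sec.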

In experiment [14] the target is D(2) dopamine receptor (Homo sapiens) (UniProt P14416). As to the kind of experiment: Dopamine D2 receptor (DRD2) small molecule agonists, cell-based qHTS assay (AID 1963594). Further: nearly all actives have a fitted effect of over 35% in size. In a few lines:
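cAMP accumulation in DRD2-HEK293 cells measured by HTRF after 1 h detection; compounds added 10 min before NKH477 (200nM […]) forskolin-analogue stimulation, 30 min at room temperature, with Ro20-1724 present at 0.1 mM final.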

Experiment [15] shares this target. As to the kind of experiment: Dopamine D2 receptor (DRD2) small molecule antagonists, cell-based qHTS assay (AID 1963595; active means well fitted inhibition curve with a large enough effect in the signal ratio in the repeat runs, with a control signal flat; the % refers to the signal ratio; further: potency means the concentration at half of the fitted maximal effect). In a few lines: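 Human DRD2 antagonist qHTS measuring cAMP by HTRF. The cells are exposed to compound for 10 min, then to NKH477 (200 nM) and quinpirole (12 nM) for 30 min at RT, with Ro20-1724 (0.1 mM) present throughout.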
The nature of experiment [16]: p53 small molecule agonists, cell-based qHTS assay with rat liver microsomes (AID 1963578). Further: potency means the concentration at half of the fitted maximal effect. In a few lines:
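Each plate received p53RE-bla cells, then compound, then rat liver microsomes and NADPH (both 0.5 mg/mL final). Plates were held 16 h at 37 C, and beta-lactamase activity was detected with LiveBLAzer over 2 h.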

Experiment [17] can be described thus: cAMP Responsive Elements (CRE) small molecule antagonists, cell-based qHTS assay (AID 1963591; active means well fitted inhibition curve with a large enough effect in the signal ratio in the repeat runs, not every such curve was filed as active; the % refers to the signal ratio). In a few lines:
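First, CRE-bla HEK293T cells settled 18 h at 37 C. Next, compound and 0.25 uM final NKH477 were applied for 3 h. Last, LiveBLAzer B/G substrate was loaded for 2 h at room temperature.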

For experiment [18], the target named is Beta-2 adrenergic receptor (Homo sapiens) (UniProt P07550). As to the kind of experiment: Adrenergic beta2 receptor (ADRB2) small molecule antagonists, cell-based qHTS assay (AID 1963592). Further: series mostly up to about 92 µM; nearly all actives have a fitted effect of over 50% in size. In a few lines:
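Assay format: CHO-ADRB2 cells, 18-20hr seeding at 37C/5% CO2, then compound plus 1nM isoproterenol agonist mix for 0.5hr RT. Homogeneous time-resolved fluorescence cAMP detection after 1hr, expressed as 665/615 nm ratio.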

The nature of experiment [19]: cAMP Responsive Elements (CRE) small molecule agonists, cell-based qHTS assay (AID 1963590). In a few lines:
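HEK 293T cells stably bearing CRE-bla were plated at 2,000 cells per well and rested 18 h. Compounds, positive controls or DMSO were added for 3 h at 37 C. LiveBLAzer B/G substrate was then loaded for 2 h at room temperature.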

Muscarinic acetylcholine receptor M1 (Homo sapiens), sequence (P11229 whole entry, looked up): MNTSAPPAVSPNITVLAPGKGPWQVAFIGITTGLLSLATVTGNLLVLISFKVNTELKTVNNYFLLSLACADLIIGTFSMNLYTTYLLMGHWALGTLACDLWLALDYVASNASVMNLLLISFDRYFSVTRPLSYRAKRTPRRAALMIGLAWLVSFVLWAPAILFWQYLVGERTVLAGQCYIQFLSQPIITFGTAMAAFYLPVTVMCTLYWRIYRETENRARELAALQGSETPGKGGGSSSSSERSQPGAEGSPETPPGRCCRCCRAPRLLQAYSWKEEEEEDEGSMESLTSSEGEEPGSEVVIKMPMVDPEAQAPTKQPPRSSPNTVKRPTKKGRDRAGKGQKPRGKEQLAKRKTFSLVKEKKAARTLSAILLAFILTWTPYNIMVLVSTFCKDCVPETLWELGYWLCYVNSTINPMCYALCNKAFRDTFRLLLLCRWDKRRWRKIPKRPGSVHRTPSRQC
D(2) dopamine receptor (Homo sapiens), sequence (P14416 whole entry, looked up): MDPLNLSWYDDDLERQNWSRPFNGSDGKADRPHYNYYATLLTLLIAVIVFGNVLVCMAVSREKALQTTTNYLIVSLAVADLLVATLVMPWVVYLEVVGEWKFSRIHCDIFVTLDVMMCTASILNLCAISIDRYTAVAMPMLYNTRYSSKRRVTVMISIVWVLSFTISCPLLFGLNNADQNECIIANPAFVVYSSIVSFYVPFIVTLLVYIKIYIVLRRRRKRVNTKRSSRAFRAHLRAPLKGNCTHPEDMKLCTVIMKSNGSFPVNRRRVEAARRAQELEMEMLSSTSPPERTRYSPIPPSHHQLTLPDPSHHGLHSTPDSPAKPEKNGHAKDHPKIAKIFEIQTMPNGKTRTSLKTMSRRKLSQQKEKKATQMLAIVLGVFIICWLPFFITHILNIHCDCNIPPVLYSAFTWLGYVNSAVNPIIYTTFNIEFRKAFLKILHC
Beta-2 adrenergic receptor (Homo sapiens), sequence (P07550 whole entry, looked up): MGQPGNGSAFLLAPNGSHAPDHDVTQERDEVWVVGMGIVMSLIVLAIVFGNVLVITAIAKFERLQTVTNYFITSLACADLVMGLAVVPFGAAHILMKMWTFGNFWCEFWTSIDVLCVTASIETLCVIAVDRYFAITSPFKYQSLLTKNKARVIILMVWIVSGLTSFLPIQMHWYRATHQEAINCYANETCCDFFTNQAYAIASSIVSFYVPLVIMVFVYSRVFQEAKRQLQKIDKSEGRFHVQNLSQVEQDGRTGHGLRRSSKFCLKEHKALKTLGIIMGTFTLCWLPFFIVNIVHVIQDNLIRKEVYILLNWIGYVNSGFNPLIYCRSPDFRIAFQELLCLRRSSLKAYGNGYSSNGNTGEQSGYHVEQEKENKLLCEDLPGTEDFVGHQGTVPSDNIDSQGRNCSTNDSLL
Gonadotropin-releasing hormone receptor (Homo sapiens), sequence (P30968 whole entry, looked up): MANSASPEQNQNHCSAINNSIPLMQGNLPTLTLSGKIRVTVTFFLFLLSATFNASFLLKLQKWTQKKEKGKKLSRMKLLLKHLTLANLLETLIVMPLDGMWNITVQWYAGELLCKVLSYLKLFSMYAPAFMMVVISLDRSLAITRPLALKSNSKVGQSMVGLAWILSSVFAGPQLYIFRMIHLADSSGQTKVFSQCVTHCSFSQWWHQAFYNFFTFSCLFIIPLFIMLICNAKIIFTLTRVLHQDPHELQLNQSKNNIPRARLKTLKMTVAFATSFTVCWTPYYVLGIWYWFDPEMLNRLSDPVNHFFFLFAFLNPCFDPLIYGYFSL
5-hydroxytryptamine receptor 2A (Homo sapiens), sequence (P28223 whole entry, looked up): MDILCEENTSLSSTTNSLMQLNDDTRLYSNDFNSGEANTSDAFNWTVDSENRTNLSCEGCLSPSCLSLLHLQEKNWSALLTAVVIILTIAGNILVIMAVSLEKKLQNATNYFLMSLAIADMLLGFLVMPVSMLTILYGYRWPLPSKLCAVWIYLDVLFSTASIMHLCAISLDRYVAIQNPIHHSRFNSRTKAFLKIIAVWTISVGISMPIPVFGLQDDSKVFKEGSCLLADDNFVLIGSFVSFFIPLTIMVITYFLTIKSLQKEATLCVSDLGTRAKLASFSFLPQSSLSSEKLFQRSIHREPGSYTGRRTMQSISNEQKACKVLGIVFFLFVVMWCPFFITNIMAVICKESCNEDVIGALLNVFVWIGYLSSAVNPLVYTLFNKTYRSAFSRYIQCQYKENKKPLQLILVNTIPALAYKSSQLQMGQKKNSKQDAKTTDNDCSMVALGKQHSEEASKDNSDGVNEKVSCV

Regarding `Nc1ccc2cc3ccc(N)cc3nc2c1`, the Potency was 1.54 µM (active) and 6.68 µM (active) in [1]; 38.9 µM (active) and 16.9 µM (active) in experiment [2]; 49 µM (active) and 23.9 µM (active) in experiment [3]; 38.9 µM (active) and 16.9 µM (active) in [4]; 1.82 µM (active) in experiment [9]; 19.5 µM (active) and 19 µM (active) in experiment [11]. Further, in experiment [13], the Potency was 43.6 µM (active) and 23.9 µM (active). In addition, the Potency entry in experiment [5], in experiment [6], in experiment [7], in experiment [8], in experiment [10] and in experiment [12] was “inactive” in each case. Besides, the Potency entry in experiment [14] and in [15] was “inactive” each time.

Take `CN(C)CC/C=C1\c2ccccc2Sc2ccc(Cl)cc21`: the Potency result in [1], in experiment [2], in experiment [3], in experiment [4], in [5] and in experiment [16] was “inactive” throughout. Moreover, the Potency result in [6], in experiment [8], in experiment [11], in [12], in experiment [13] and in experiment [17] was “inactive” in each case. The Potency result in [18] and in experiment [14] was “inactive” each time. For the same compound, the Potency in experiment [10] was 0.0729 µM (active); in [15] it was 0.531 µM (active).

Consider `CO[Si](OC)(c1ccccc1)c1ccccc1`, for which the Potency result in experiment [1], in experiment [2], in experiment [3], in experiment [4], in [5] and in [16] was “inactive” each time. In addition, the Potency result in [8], in experiment [9], in [10], in [11], in experiment [12] and in experiment [19] was “inactive” each time. Besides, the Potency entry in experiment [17], in [18], in experiment [14] and in [15] was “inactive” throughout.

For `CO[C@@]12[C@H](COC(N)=O)C3=C(C(=O)C(C)=C(N)C3=O)N1C[C@@H]1N[C@@H]12`, the Potency was 11.9 µM (active) in experiment [1], 4.46 µM (active) in [16] and 15.8 µM (active) in experiment [9]. The Potency result in [2], in experiment [3], in experiment [4], in [5], in experiment [6] and in experiment [8] was “inactive” in each case. Further, the Potency result in [19] and in [17] was “inactive” throughout.

On to `O=S(=O)(c1ccc(OCc2ccccc2)cc1)c1ccccc1O`, for which the Potency entry in experiment [1], in experiment [2], in experiment [3], in experiment [4], in [5] and in experiment [16] was “inactive” each time. In addition, the Potency result in experiment [8], in [11], in [12], in experiment [13], in [17] and in [14] was “inactive” in each case. Also, the Potency in experiment [10] was 0.594 µM (active); in [15], 61.1 µM (active).

For `CCc1cc(Cc2cc(CC)c(N)c(CC)c2)cc(CC)c1N`, the Potency result in experiment [1], in [2], in experiment [3], in experiment [4], in experiment [5] and in experiment [16] was “inactive” throughout. Also, the Potency result in experiment [10], in [11], in experiment [12], in experiment [13], in [19] and in experiment [17] was “inactive” throughout. In experiment [15], the Potency was 54.5 µM (active).

For `C=CC(C)(CCC=C(C)C)OC(=O)/C=C/c1ccccc1` (centres undefined), the Potency in experiment [1] is 68.6 µM (active). Moreover, the Potency entry in [2], in [3], in [4], in experiment [5], in [16] and in [8] was “inactive” throughout. Besides, the Potency entry in experiment [9], in experiment [10], in experiment [11], in experiment [12], in experiment [13] and in [19] was “inactive” throughout. The Potency entry in experiment [17], in experiment [18], in experiment [14] and in experiment [15] was “inactive” throughout.

Regarding `CNCC[C@@H](Oc1ccccc1C)c1ccccc1`, the Potency entry in [1], in [2], in experiment [3], in experiment [4], in experiment [5] and in experiment [16] was “inactive” each time. In addition, the Potency entry in experiment [7], in experiment [9], in experiment [11], in experiment [17], in experiment [18] and in experiment [15] was “inactive” each time.
